Experimental data as given in PubChem BioAssay (NCATS).
Results filed as inconclusive are left out. The source made the active and inactive calls. Unless noted, calls follow the shape of the full dose curve.

Legend:
[1] = target: Estrogen receptor (Homo sapiens) (UniProt P03372); experiment: qHTS assay for small molecule antagonists of estrogen receptor alpha signaling (AID 588513; active = well fitted curve in the direction sought with a large enough effect in the signal ratio, with a control signal flat, not every such curve was filed as active; the % refers to the signal ratio; also: % is scaled to controls: 0 for no effect and ±100 for the full control effect); conditions: ER-alpha-UAS-bla HEK293, beta-lactamase ratio, antagonist mode; series mostly up to 76.9 µM
Chain of Estrogen receptor (Homo sapiens) (P03372 whole entry, looked up): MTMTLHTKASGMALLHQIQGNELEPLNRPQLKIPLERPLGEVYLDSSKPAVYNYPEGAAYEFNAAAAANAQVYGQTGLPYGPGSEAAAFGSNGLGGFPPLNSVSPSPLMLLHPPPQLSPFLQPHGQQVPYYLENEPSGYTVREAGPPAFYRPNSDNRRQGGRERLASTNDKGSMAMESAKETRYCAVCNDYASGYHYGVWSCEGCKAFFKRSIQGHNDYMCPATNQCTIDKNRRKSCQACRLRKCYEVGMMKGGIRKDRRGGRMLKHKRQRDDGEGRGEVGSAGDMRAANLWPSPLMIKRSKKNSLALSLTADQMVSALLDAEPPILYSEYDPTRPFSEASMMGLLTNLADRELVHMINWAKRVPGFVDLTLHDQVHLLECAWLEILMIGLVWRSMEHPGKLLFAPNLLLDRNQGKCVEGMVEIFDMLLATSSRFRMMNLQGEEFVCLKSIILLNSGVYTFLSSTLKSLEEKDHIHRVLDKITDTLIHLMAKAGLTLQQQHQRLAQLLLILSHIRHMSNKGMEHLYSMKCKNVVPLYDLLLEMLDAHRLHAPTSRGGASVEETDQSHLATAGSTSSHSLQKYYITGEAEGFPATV
In short: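 ER-alpha-UAS-bla GripTite HEK 293 cells in medium with 2% charcoal/dextran-treated FBS were preincubated 4 h at 37 C, dosed with compound (1:2 titration), stimulated with 0.5nM 17-beta-estradiol for 18 h, then read by CCF4 beta-lactamase fluorescence.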

[2] = target: Estrogen receptor (Homo sapiens) (UniProt P03372); experiment: qHTS assay for small molecule agonists of estrogen receptor alpha signaling (AID 588514); conditions: ER-alpha-UAS-bla HEK293, beta-lactamase ratio, 18 h; series mostly up to 76.8 µM;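 also: 0% = vehicle only and 100% = reference agonist; nearly all actives have a fitted effect of over 70% in size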
In short: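 Reporter-gene assay. […] controls beta-lactamase in HEK 293 GripTite cells; after 18 hrs with compound, CCF4 substrate is added for 2 hrs and fluorescence is read.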

[3] = qHTS assay for small molecule antagonists of peroxisome proliferator-activated receptor delta signaling (AID 588535); conditions: HEK293T PPARd-UAS-bla, beta-lactamase FRET ratio, 18 h; 460 nm channel;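 also: cells co-treated with a PPAR-delta agonist as stimulator during compound exposure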
In short: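 Cell-based beta-lactamase assay in antagonist mode: 4000 HEK293T PPAR-delta-UAS-bla cells per well, 5 hr preincubation then 18 hr compound incubation at 37 C. IC50 obtained by Hill equation fitting.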

[4] = target: Vitamin D3 receptor (Homo sapiens) (UniProt P11473); experiment: qHTS assay for small molecule agonists of vitamin D receptor signaling (AID 588543); conditions: HEK293T VDR-UAS-bla, beta-lactamase ratio, 16 h; series mostly up to 76.8 µM;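 also: 0% = DMSO basal and 100% = reference agonist control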
Chain of Vitamin D3 receptor (Homo sapiens) (P11473 whole entry, looked up): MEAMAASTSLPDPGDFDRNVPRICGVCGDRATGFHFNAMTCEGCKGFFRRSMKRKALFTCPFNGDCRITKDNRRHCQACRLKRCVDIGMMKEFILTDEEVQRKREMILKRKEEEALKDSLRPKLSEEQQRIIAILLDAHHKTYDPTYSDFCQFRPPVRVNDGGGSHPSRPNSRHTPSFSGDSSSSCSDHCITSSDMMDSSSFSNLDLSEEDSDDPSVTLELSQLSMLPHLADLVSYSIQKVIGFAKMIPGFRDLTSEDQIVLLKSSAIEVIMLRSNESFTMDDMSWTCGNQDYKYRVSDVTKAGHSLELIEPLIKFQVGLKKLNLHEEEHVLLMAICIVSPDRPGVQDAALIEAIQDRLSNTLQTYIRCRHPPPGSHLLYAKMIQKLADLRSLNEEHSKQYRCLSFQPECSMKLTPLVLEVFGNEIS
In short: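 GeneBLAzer VDR-UAS-bla HEK293T cells in 2% charcoal-stripped FBS medium were dosed with compound titrations for 16 h at 37 °C; CCF4 β-lactamase readout (405 nm ex, 460/530 nm em). EC50 and efficacy from Hill fits, normalized to 50 nM calcitriol (100%) and DMSO (0%).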

[5] = qHTS assay for small molecule agonists of retinoid X receptor alpha signaling (AID 588544); conditions: HEK293T RXRa-UAS-bla, beta-lactamase reporter, 18 h; 530 nm emission;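 as to activation: 0% = DMSO basal wells and 100% = reference agonist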
[6] = target: Retinoic acid receptor RXR-alpha (Homo sapiens) (UniProt P19793); experiment: as above; conditions: HEK293T RXRa-UAS-bla, beta-lactamase reporter, 18 h; series mostly up to 76.7 µM
Chain of Retinoic acid receptor RXR-alpha (Homo sapiens) (P19793 whole entry, looked up): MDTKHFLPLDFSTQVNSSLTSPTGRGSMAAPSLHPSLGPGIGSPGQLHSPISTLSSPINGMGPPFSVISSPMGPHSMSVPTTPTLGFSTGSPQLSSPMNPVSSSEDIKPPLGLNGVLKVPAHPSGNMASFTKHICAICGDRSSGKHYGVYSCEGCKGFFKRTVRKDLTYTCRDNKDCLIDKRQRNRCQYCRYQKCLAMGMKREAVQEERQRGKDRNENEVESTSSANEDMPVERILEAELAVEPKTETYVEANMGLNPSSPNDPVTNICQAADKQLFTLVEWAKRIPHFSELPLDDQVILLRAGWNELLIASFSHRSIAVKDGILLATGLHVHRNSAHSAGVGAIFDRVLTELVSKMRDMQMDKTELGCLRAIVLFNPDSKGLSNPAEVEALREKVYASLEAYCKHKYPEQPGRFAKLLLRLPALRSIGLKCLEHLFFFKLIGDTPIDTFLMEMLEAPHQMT

[7] = target: Thyroid hormone receptor beta (Homo sapiens) (UniProt P10828); experiment: qHTS assay for small molecule agonists of thyroid hormone receptor beta signaling (AID 588545); conditions: TR-UAS-bla GripTite HEK 293, beta-lactamase ratio, agonist mode, 18 h; series mostly up to 76.7 µM;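 also: 0% = DMSO only and 100% = 10 nM T3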
Chain of Thyroid hormone receptor beta (Homo sapiens) (P10828 whole entry, looked up): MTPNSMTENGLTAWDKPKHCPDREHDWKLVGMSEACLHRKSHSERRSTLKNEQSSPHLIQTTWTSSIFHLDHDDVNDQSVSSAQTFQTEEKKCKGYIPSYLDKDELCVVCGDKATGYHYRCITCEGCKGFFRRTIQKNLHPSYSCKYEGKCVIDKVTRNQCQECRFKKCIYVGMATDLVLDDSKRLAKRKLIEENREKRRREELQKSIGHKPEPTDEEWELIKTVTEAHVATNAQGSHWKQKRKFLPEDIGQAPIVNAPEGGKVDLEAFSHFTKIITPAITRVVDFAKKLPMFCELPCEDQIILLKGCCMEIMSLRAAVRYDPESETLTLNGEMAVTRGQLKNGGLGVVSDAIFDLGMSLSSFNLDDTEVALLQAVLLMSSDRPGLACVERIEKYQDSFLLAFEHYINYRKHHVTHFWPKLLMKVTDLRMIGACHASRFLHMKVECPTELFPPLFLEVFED
In short: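 Beta-lactamase reporter activity under TR response element control is measured in HEK 293 cells after 18 hrs compound exposure. Signal is ratiometric CCF4 fluorescence, 460/530 nm.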

[8] = qHTS assay for small molecule antagonists of retinoid X receptor alpha signaling (AID 588546; active = well fitted inhibition curve with a large enough effect in the signal ratio, with a control signal flat, not every such curve was filed as active; the % refers to the signal ratio;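 also: cells stimulated with 9-cis-retinoic acid as agonist; % is scaled to controls: 0 for no effect and ±100 for the full control effect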); conditions: HEK293T RXRa-UAS-bla, beta-lactamase ratio, antagonist mode; measured here: W530 green channel, cytotoxicity proxy
In short: (§1)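 Beta-lactamase reporter inhibition, read as CCF4 fluorescence ratio (ex 405, em 460/530 nm) after 2 h at RT. HEK293T UAS-bla cells, 2500/well, were stimulated with 9-cis-RA at 500 or 100 nM final alongside test compound for 18 h at 37 C.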

[9] = target: Thyroid hormone receptor beta (Homo sapiens) (UniProt P10828); experiment: qHTS assay for small molecule antagonists of thyroid hormone receptor beta signaling (AID 588547; active = well fitted inhibition curve with a large enough effect in the signal ratio, with a control signal flat, not every such curve was filed as active; the % refers to the signal ratio;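 also: cells stimulated with 0.4 nM T3 agonist during compound exposure; % is scaled to controls: 0 for no effect and ±100 for the full control effect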); conditions: TR-UAS-bla HEK293, beta-lactamase ratio, antagonist mode, 18 h
In short: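 Inhibition of T3-driven (0.4nM final) beta-lactamase reporter activity was measured over 0.59 nM to 92 uM compound after 18 h at 37 C. The cells were GripTite HEK293 TR-UAS-bla in charcoal/dextran-stripped serum, with CCF4 ratio read-out and IC50 from Hill fits.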

[10] = qHTS assay for small molecule activators of the nuclear factor-kappa B (NF-kB) signaling pathway (AID 651749; active = well fitted activation curve with a large enough effect in the signal ratio; the % refers to the signal ratio; also: % of control where 0% means no effect); conditions: NF-kB-bla ME-180 cells, beta-lactamase FRET ratio, 16 h; activation: stronger effect = higher value
In short: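 Stably transfected ME-180 line; NF-kB response element upstream of beta-lactamase. Treatment: compound or DMSO, 16 hr. Detection: fluorescent FRET substrate.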

[11] = qHTS assay for environmental chemicals that activate the Aryl hydrocarbon Receptor (AhR) signaling pathway (AID 651777; active = well fitted curve in the direction sought with a large enough effect; an effect the other way counts as inactive or inconclusive; also: % of control where 0% means no effect; nearly all actives have a fitted effect of over 15% in size); conditions: 1A2-DRE human hepatoma cells, luciferase, 24 h; activation: stronger effect = higher value
In short: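 Reporter gene assay: hepatoma cells with DRE/CYP1A2-luciferase, 24 hr compound incubation at 37 C, 5% CO2, luminescence after One-Glo (30 min, RT).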

[12] = target: Peroxisome proliferator-activated receptor alpha (Homo sapiens) (UniProt Q07869); experiment: qHTS assay for small molecule agonists of the peroxisome proliferator-activated receptor alpha (PPARalpha) signaling pathway (AID 651778; active = well fitted curve in the direction sought with a large enough effect; an effect the other way counts as inactive or inconclusive; also: % of control where 0% means no effect); conditions: PathHunter PPARalpha complementation, chemiluminescence, 6 h; max response: stronger effect = higher value
Chain of Peroxisome proliferator-activated receptor alpha (Homo sapiens) (Q07869 whole entry, looked up): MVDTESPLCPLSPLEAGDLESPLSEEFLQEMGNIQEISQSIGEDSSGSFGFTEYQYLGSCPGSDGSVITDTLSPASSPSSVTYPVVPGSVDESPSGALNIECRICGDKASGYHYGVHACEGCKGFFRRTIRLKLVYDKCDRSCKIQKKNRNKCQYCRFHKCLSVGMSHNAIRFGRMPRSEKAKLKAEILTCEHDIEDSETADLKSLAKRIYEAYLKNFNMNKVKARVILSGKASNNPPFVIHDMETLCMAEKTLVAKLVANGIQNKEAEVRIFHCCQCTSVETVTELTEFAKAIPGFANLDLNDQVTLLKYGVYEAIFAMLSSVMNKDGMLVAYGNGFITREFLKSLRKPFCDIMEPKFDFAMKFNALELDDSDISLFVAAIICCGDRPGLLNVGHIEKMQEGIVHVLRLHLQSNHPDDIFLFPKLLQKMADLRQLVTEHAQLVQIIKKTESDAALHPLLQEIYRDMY
In short: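 Chemiluminescence from complemented enzyme reported PPARalpha activation in cells after 6 hr of compound treatment at 37 C. The detection reagent was incubated for 60 min at room temperature, and compounds were scored as agonists.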

[13] = qHTS assay for small molecule agonists of the antioxidant response element (ARE) signaling pathway measured by Nrf2-dependant transcriptional activity (AID 720636; active = well fitted curve in the direction sought with a large enough effect in the repeat runs; an effect the other way counts as inactive or inconclusive;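 also: HepG2 cells with an ARE-driven luciferase reporter; % of control where 0% means no effect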); conditions: ARE-luc HepG2, Nrf2 luciferase reporter, 16 h; series mostly up to 92.4 µM
In short: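 Nrf2-dependent transcription is measured in ARE-luc HepG2 cells: compound is applied for 16 hr at 37 C after a 6 hr attachment period, and luciferase activity is quantified by luminescence using ONE-Glo.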

[14] = qHTS assay for small molecule agonists of the antioxidant response element (ARE) signaling pathway measured by Nrf2-dependant transcriptional activity - cell viability counter screen (AID 720653; active = well fitted curve in the direction sought with a large enough effect in the repeat runs; an effect the other way counts as inactive or inconclusive; also: % is scaled to controls: 0 for no effect and ±100 for the full control effect); conditions: ARE-bla HepG2 viability, CellTiter-Glo ATP luminescence, 16 h; max response: stronger effect = lower value
In short: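 Cytotoxicity counter screen: intracellular ATP quantified by CellTiter-Glo luminescence in the same ARE-bla HepG2 plates, after 16 h compound exposure and a 2 h beta-lactamase substrate step.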

[15] = qHTS assay for cell viability of HEK293 cells (AID 743288; active = well fitted curve in the direction sought with a large enough effect; an effect the other way counts as inactive or inconclusive; also: % is scaled to controls: 0 for no effect and ±100 for the full control effect; nearly all actives have a fitted effect of over 50% in size); conditions: ATP luminescence (CellTiter-Glo), 18 h; max response: stronger effect = lower value
In short: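 Parental HEK293 cells were seeded at 2,000 cells/well, rested at least 5 h at 37 C, then exposed to compounds in DMSO for 18 h at 37 C. Viability was read as ATP-dependent luciferase luminescence after 30 min at room temperature.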

[16] = qHTS assay for cell viability of the p53RE-bla HCT-116 cell line (AID 743292; active = well fitted curve in the direction sought with a large enough effect; an effect the other way counts as inactive or inconclusive; also: % is scaled to controls: 0 for no effect and ±100 for the full control effect; nearly all actives have a fitted effect of over 55% in size); conditions: p53RE-bla HCT-116 viability, ATP luminescence, 16 h; series mostly up to 95 µM
In short: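 ATP-based luminescence, 16 h compound exposure at 37 C, p53RE-bla HCT-116 cells at 4,000/well.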

[17] = target: Nuclear receptor subfamily 1 group I member 2 (Rattus norvegicus) (UniProt Q9R1A7); experiment: qHTS assay for small molecule activators of the rat pregnane X receptor (rPXR) signaling pathway (AID 651751; call rule not given here; also: 0% is about no effect); conditions: rPXR reporter cells, luciferase (One-Glo), 24 h
Chain of Nuclear receptor subfamily 1 group I member 2 (Rattus norvegicus) (Q9R1A7 whole entry, looked up): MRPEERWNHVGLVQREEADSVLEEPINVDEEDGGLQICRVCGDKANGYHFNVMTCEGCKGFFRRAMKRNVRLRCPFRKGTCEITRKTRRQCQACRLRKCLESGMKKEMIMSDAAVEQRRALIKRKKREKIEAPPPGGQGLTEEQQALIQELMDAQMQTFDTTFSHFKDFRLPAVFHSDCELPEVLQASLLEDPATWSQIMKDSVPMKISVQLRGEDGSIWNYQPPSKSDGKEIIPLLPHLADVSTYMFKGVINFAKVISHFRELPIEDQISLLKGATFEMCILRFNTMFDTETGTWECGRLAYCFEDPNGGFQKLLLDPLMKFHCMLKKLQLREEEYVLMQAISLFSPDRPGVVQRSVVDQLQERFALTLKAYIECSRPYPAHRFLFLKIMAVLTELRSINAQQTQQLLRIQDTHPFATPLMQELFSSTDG

[18] = qHTS assay for small molecule activators of the human pregnane X receptor (PXR) signaling pathway (AID 720659; call rule not given here; also: 0% is about no effect); conditions: DPX-2 HepG2 CYP3A4-luciferase, 24 h; series mostly up to 92.3 µM
[19] = target: Peroxisome proliferator-activated receptor gamma (Homo sapiens) (UniProt P37231); experiment: qHTS assay for small molecule agonists of peroxisome proliferator-activated receptor gamma signaling (AID 588536; active = well fitted curve in the direction sought with a large enough effect in the signal ratio, with a control signal flat, not every such curve was filed as active; the % refers to the signal ratio;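 also: 0% = DMSO basal wells and 100% = rosiglitazone at 2 µM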); conditions: HEK293 PPARg-UAS-bla, beta-lactamase ratio, 16 h, percent of rosiglitazone response, DMSO as zero; series mostly up to 76.7 µM
Chain of Peroxisome proliferator-activated receptor gamma (Homo sapiens) (P37231 whole entry, looked up): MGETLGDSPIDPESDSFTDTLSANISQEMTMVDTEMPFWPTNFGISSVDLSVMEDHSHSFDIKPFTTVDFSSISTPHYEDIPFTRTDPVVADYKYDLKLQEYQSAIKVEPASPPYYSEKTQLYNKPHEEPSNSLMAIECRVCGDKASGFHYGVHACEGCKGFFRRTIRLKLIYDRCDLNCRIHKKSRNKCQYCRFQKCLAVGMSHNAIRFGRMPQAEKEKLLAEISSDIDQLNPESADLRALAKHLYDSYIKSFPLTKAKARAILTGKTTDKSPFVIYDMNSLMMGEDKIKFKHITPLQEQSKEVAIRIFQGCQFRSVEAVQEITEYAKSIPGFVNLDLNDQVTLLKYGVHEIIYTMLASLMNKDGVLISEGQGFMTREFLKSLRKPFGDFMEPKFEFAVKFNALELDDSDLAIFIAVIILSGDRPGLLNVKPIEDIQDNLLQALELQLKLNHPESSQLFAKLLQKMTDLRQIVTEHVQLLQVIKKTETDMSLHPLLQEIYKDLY
In short: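 HEK293 UAS-bla reporter line, 1% charcoal/dextran FBS; titration, 16 h, 37 C; CCF4 loading 2 h RT; fluorescence 460/530 nm. Normalized to rosiglitazone 2 uM = 100%, DMSO = 0%.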

[20] = target: Retinoic acid receptor RXR-alpha (Homo sapiens) (UniProt P19793); experiment: qHTS assay for small molecule antagonists of retinoid X receptor alpha signaling (AID 588546); conditions: HEK293T RXRa-UAS-bla, beta-lactamase ratio, antagonist mode;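 also: cells stimulated with 9-cis-retinoic acid as agonist; % is scaled to controls: 0 for no effect and ±100 for the full control effect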
In short: as §1

O=C(O)CCCCCCCCCCC(=O)O
2.61%: max response [8]
inactive: Potency [1] | Potency [2] | outcome [4] | Potency [6] | Potency [7] | activity change % (negative = inhibition) [9] 17.5% | activation [10] -0.986% | activation [11] 3.26% | max response [12] -1.09% | Potency [13] | max response [14] -6.19% | max response [15] -10.8% | Potency [16] | max response [17] 0.83% | outcome [18]
18.9%: max response [3]
0.198%: max response [5]

CCCCCCCCCc1ccccc1
1.13%: max response [3]
-10.2%: max response [8]
inactive: Potency [1] | Potency [2] | outcome [19] | Potency [6] | Potency [7] | max response [20] 2.35% | activity change % (negative = inhibition) [9] 0.977% | activation [10] -0.21% | activation [11] 0.637% | Potency [13] | max response [14] 4.47% | max response [15] 2.81% | Potency [16] | max response [17] 1.1% | outcome [18]
-8.55%: max response [5]

CCCCCCCCCCCCCc1ccccc1
inactive: Potency [1] | Potency [2] | outcome [19] | outcome [4] | Potency [6] | Potency [7] | max response [20] -2.52% | activity change % (negative = inhibition) [9] 11.3% | activation [10] -0.242% | activation [11] 2.83% | max response [12] -0.643% | Potency [13] | max response [14] -7.31% | max response [15] 4.66% | Potency [16] | max response [17] 0.527% | outcome [18]
-8.78%: max response [5]
-13.4%: max response [8]
21.6%: max response [3]

O=C(c1ccc(Cl)cc1)c1ccc(Cl)cc1
6.29%: max response [5]
inactive: Potency [1] | Potency [2] | outcome [19] | outcome [4] | Potency [6] | Potency [7] | max response [20] 7.91% | activation [10] 1.57% | activation [11] -0.153% | max response [12] -1.26% | Potency [13] | max response [14] -5.32% | max response [15] -7.2% | Potency [16] | max response [17] 0.85% | outcome [18]
24.6%: max response [3]
-11.4%: max response [8]

CCCCCC1CCC(=O)O1 (stereo not given)
inactive: Potency [1] | Potency [2] | outcome [4] | Potency [6] | Potency [7] | max response [20] 2.03% | activation [10] -1.34% | max response [14] 1.26% | max response [15] -7.91% | Potency [16] | max response [17] 2.69% | outcome [18]
-5.36%: max response [5]
31.3%: max response [3]
-5.89%: max response [8]

CCCCOC(=O)c1ccccc1
-7.9%: max response [5]
0.0882%: max response [3]
inactive: Potency [1] | Potency [2] | outcome [4] | Potency [6] | activation [10] 0.836% | max response [12] -1.04% | Potency [13] | max response [14] 21.3% | max response [15] -6.32% | Potency [16] | max response [17] -2.16% | outcome [18]
-1.79%: max response [8]
